{
  "source": "PubChem BioAssay (NCATS)",
  "note": "Inconclusive results are not listed. Where a call stands in place of a potency, no number is given. Calls of active or inactive are those of the source. Calls follow the shape of the dose curve; as a rule, active = well fitted curve in the direction sought with a large enough effect; inconclusive = small, poorly fitted or top-dose-only effect, or another doubt; inactive = no such curve, though single readings can be large; an effect the other way counts as inactive or inconclusive.",
  "data": [
    {"biological_target": "Aldehyde dehydrogenase, mitochondrial (Homo sapiens) (UniProt P05091)", "experiment": "qHTS for Inhibitors of the Aldehyde Dehydrogenase Family (ALDH2) Primary screen (AID 2061308); also: nearly all actives have a fitted effect of over 55% in size", "details": "ALDH2 enzyme inhibition qHTS, 1536-well; series mostly up to 56 µM", "values": [
      {"smiles": "NS(=O)(=O)c1ccc(N2N=C(c3ccccc3)CC2c2ccccc2)cc1", "note": "(centres undefined)", "Potency": "inactive"},
      {"smiles": "Fc1ccc2c(CCNCc3cccc(OCC(F)(F)C(F)F)c3)c[nH]c2c1", "Potency": "inactive"},
      {"smiles": "CC(C)(C)c1cc(Br)cc([C@H](CC(=O)O)NC(=O)CNC(=O)c2cc(O)cc(NC3=NCC(O)CN3)c2)c1", "note": "(some centres undefined)", "Potency": "inactive"},
      {"smiles": "CN(C)CCn1cc(-c2ccc(F)cc2)c(-n2cccc2)n1", "Potency": "inactive"}
    ]},
    {"biological_target": "Retinaldehyde dehydrogenase 3 (Homo sapiens) (UniProt P47895)", "experiment": "qHTS for Inhibitors of the Aldehyde Dehydrogenase Family (ALDH1A3) Validation screen (AID 2061312); also: nearly all actives have a fitted effect of over 45% in size", "details": "ALDH1A3 enzyme inhibition qHTS validation, fluorescence; series mostly up to 84.7 µM", "values": [
      {"smiles": "CS(=O)(=O)Nc1ccc2oc3c(OC(F)F)ccc(C(=O)Nc4c(Cl)cncc4Cl)c3c2c1", "Potency": "inactive"},
      {"smiles": "Nc1c(-c2ccccc2)nc(Cl)c2c(O)n[nH]c(=O)c12", "Potency": "inactive"},
      {"smiles": "CCNC(=O)C1CC(F)(c2ccc(CN3CCCC3)c(F)c2)C1", "note": "(centres undefined)", "Potency": "inactive"},
      {"smiles": "Cc1cccc2c1NC(=O)C2(c1ccc(O)cc1)c1ccc(O)cc1", "Potency": "inactive"},
      {"smiles": "COc1cc(N)c(Cl)cc1C(=O)NC[C@@H]1CCN2CCC[C@@H]12", "Potency": "inactive"},
      {"smiles": "O=C(O)Cc1ccc2oc(-c3ccc(NC(=O)/C=C/c4ccc(Br)cc4)c(F)c3)nc2c1", "Potency": "inactive"},
      {"smiles": "C[C@H](Nc1cc2c(-c3ccc4c(c3)OCO4)noc2cn1)c1ccccc1", "Potency": "inactive"},
      {"smiles": "O=C(NCc1ccccn1)Nc1nnc(-c2ccco2)o1", "Potency": "inactive"},
      {"smiles": "Cc1cc(C)nc(NS(=O)(=O)c2ccc(NC(=S)NC(=O)COc3ccc(Br)cc3Cl)cc2)n1", "Potency": "inactive"},
      {"smiles": "CC(OC1OCCN(Cc2n[nH]c(=O)[nH]2)C1c1ccc(F)cc1)c1cc(C(F)(F)F)cc(C(F)(F)F)c1", "note": "(centres undefined)", "Potency": "inactive"},
      {"smiles": "COc1cc(Nc2nc3c(s2)CCCC3c2ccc(F)cc2)ccc1-n1cnc(C)c1", "note": "(centres undefined)", "Potency": "inactive"},
      {"smiles": "CSc1ccc(C(=O)N[C@@H]2CCCC[C@@H]2NC(=O)CNC(=O)c2cc(C(F)(F)F)ccc2NC(=O)NC(C)C)cc1", "Potency": "inactive"},
      {"smiles": "CC(C)S(=O)(=O)NC[C@H](C)c1ccc(-c2ccc(CCNS(C)(=O)=O)cc2)cc1", "Potency": "inactive"},
      {"smiles": "CN(C)C(=O)NC1(c2ccccc2)CCN(CCC[C@]2(c3ccc(Cl)c(Cl)c3)CCCN(C(=O)c3ccccc3)C2)CC1", "Potency": "inactive"},
      {"smiles": "O=C(O)c1cccc(S(=O)(=O)N2CCc3ccccc3C2)c1", "Potency": "inactive"},
      {"smiles": "CC(C)(F)CC(NC(c1ccc(-c2ccc(S(C)(=O)=O)cc2)cc1)C(F)(F)F)C(=O)NC1(C#N)CC1", "note": "(centres undefined)", "Potency": "inactive"},
      {"smiles": "Oc1ccc(-c2cnc3ccc(NCc4ccco4)nn23)cc1", "Potency": "inactive"},
      {"smiles": "COc1cc2c(cc1OC)-c1[nH]nc(Nc3cccc(F)c3)c1C2", "Potency": "inactive"},
      {"smiles": "CC[C@H]1CN(c2nc(N)c(C(N)=O)nc2Cl)CCN1C1CCN(Cc2ccc(Cl)cc2)CC1", "Potency": "inactive"},
      {"smiles": "CC(C)(F)C[C@@H](N[C@@H](c1ccc(-c2ccc(S(C)(=O)=O)cc2)cc1)C(F)(F)F)C(=O)NC1(C#N)CC1", "Potency": "inactive"},
      {"smiles": "CCOc1ccc(C(Nc2ccccn2)c2ccc3ccc(C)nc3c2O)cc1C", "note": "(centres undefined)", "Potency": "inactive"},
      {"smiles": "Cc1ccccc1C(=O)Nc1ccc(C(=O)N2CCCC(N(C)C)c3ccccc32)cc1", "note": "(centres undefined)", "Potency": "inactive"},
      {"smiles": "COc1cc2nc(C3CC3)nc(N3CCN(c4ccccc4OC)CC3)c2cc1OC", "Potency": "inactive"},
      {"smiles": "Cc1ccc(NC(=O)C(C)C)cc1C1CCN(Cc2ccc(Oc3ccc(F)c(F)c3)cc2)CC1", "Potency": "inactive"},
      {"smiles": "O=C1CC2(CCCC2)[C@H](O)C(=O)N1CCCCN1CCN(c2ncccn2)CC1", "Potency": "inactive"},
      {"smiles": "Cc1c(NC(=O)N2CCOCC2)ccc2c1c1ccccc1n2C(C)C", "Potency": "inactive"},
      {"smiles": "Cc1ccc(-c2c(-c3nn(C)c4ncnc(N5CC[C@H](N6CCCCC6)C5)c34)cnn2C)cc1", "Potency": "inactive"},
      {"smiles": "CCOC(=O)c1ccc(NC2CCCCC2)c(N)c1", "Potency": "inactive"},
      {"smiles": "Cc1oc2nc3c(c(NC(=O)CN4CCCC4=O)c2c1C)CCCC3", "Potency": "inactive"},
      {"smiles": "CC(C)c1c(NC(=O)Nc2ccc(Cl)cc2)c(=O)n(-c2ccccc2)n1C", "Potency": "inactive"},
      {"smiles": "CN[C@@H]1[C@@H](O)[C@@H](O[C@@H]2[C@@H](O)[C@H](O[C@H]3O[C@H](CN)[C@@H](O)[C@H](O)[C@H]3O)[C@@H](N)C[C@H]2NC(=O)[C@@H](O)CN)OC[C@]1(C)O", "Potency": "inactive"},
      {"smiles": "COC(=O)CCc1ccc(OCC(O)CNC(C)C)cc1", "note": "(centres undefined)", "Potency": "inactive"},
      {"smiles": "CCOc1ccc(NC(=S)N2CCC(C(O)(c3ccccc3)c3ccccc3)CC2)cc1", "Potency": "inactive"},
      {"smiles": "COc1cccc(-n2nc(C(=O)O)cc2-c2ccc(C3CCCCC3)c(Cl)c2)c1", "Potency": "inactive"},
      {"smiles": "O=C1C(Cc2ccc(O)cc2)N2C(=O)CCN(C(=O)NCc3ccccc3)C2CN1Cc1cccc2ccccc12", "note": "(centres undefined)", "Potency": "inactive"},
      {"smiles": "CCC[C@@]1(CCc2ccccc2)CC(O)=C([C@H](CC)c2cccc(NS(=O)(=O)c3ccc(C(F)(F)F)cn3)c2)C(=O)O1", "Potency": "inactive"},
      {"smiles": "NS(=O)(=O)c1ccc(N2N=C(c3ccccc3)CC2c2ccccc2)cc1", "note": "(centres undefined)", "Potency": "inactive"},
      {"smiles": "Fc1ccc2c(CCNCc3cccc(OCC(F)(F)C(F)F)c3)c[nH]c2c1", "Potency": "inactive"},
      {"smiles": "CC(C)(C)c1cc(Br)cc([C@H](CC(=O)O)NC(=O)CNC(=O)c2cc(O)cc(NC3=NCC(O)CN3)c2)c1", "note": "(some centres undefined)", "Potency": "inactive"},
      {"smiles": "CN(C)CCn1cc(-c2ccc(F)cc2)c(-n2cccc2)n1", "Potency": "inactive"}
    ]}
  ]
}
